Reference: PubChem BioAssay (EPA / NIEHS)
Several values for one entry are separate records, joined by “and”; a condition that tells them apart may be missing. Equal entries are not always repeated. Results filed as inconclusive are left out. The source holds several records for some structures; these can differ, active in one and inactive in another. Activity calls are given as the source filed them. How the source made its calls, unless noted: active means hit-call score of the fitted dose curve at least 0.9, where 1 is the maximum; inactive means score below 0.9.

Legend:
[1] = BSK_3C_Vis: BioMAP Diversity Plus: 3C Assay for Morphology Visualization (AID 2283025); conditions: primary human endothelial cells (HUVEC);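 further: fitted both ways so gain or loss versus DMSO counts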;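 on AC50: light microscopy image of cell morphology used as background control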
Procedure, shortened: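 Endothelial cells from human umbilical vein were treated with test chemicals for 24 h and inspected by light microscopy for changes in cell conformation.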

[2] = read-out: Transforming growth factor beta 1 (TGFb1), TGFB1 (gene 7040); test: BSK_BE3C_TGFb1: BioMAP Diversity Plus: BE3C Assay for Transforming growth factor beta 1 (TGFb1) Biomarker Activity (AID 2283036;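 further: TGF-b1 protein level measured by ELISA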); conditions: primary human bronchial epithelial cells; actives raise or lower the signal
Procedure, shortened: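 In this human primary bronchial epithelial system, an ELISA quantified TGF-b1 one day after dosing. Endpoint changes in either direction were fitted relative to DMSO.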

[3] = BSK_CASM3C_SRB: Viability Assessment in the BioMAP Diversity Plus: CASM3C Assay (AID 2283050); conditions: primary human coronary artery smooth muscle cells;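 further: total protein by SRB staining as cytotoxicity measure in parallel cultures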
[4] = read-out: Transforming growth factor beta 1 (TGFb1), TGFB1 (gene 7040); test: BSK_KF3CT_TGFb1: BioMAP Diversity Plus: KF3CT Assay for Transforming growth factor beta 1 (TGFb1) Biomarker Activity (AID 2283072); conditions: primary human keratinocytes with fibroblasts; actives raise or lower the signal
Procedure, shortened: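 Signal changes in either direction, relative to DMSO, define activity here. TGF-b1 is read by ELISA from a human keratinocyte-fibroblast co-culture 24 h post-dose.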

CD40, CD40 (gene 958) = test: BSK_LPS_CD40: BioMAP Diversity Plus: LPS Assay for CD40 Biomarker Activity (AID 2283076); conditions: primary human HUVEC with PBMC; actives raise or lower the signal
Procedure, shortened: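 Using a multiplexed primary human co-culture (umbilical vein endothelium plus PBMC), CD40 was read by ELISA 24 h after dosing, with cytotoxicity tracked by sulforhodamine B staining of parallel cultures and activity fitted bidirectionally versus DMSO.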

CD38, CD38 (gene 952) = test: BSK_SAg_CD38: BioMAP Diversity Plus: SAg Assay for CD38 Biomarker Activity (AID 2283087); conditions: primary human HUVEC with PBMC; actives raise or lower the signal
Procedure, shortened: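 Fluorescence ELISA of cell-surface CD38 served as the read-out, with either increase or decrease fitted against DMSO controls. Cells were a human umbilical vein endothelium plus PBMC co-culture under SEB/TSST-1 stimulation, measured 24 h after dosing.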

CD69, CD69 (gene 969) = test: BSK_SAg_CD69: BioMAP Diversity Plus: SAg Assay for CD69 Biomarker Activity (AID 2283089); conditions: primary human HUVEC with PBMC; actives raise or lower the signal;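 on AC50: cell surface CD69 protein quantified by ELISA with fluorescence detection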
Procedure, shortened: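 Values derive from bidirectional fitting relative to DMSO vehicle. Cells: umbilical vein endothelium plus peripheral blood mononuclear cells, treated 24 h before fluorescent ELISA for CD69.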

[5] = read-out: Monocyte Chemoattractant Protein-1 (MCP1), CCL2 (gene 6347); test: BSK_SAg_MCP1: BioMAP Diversity Plus: SAg Assay for Monocyte Chemoattractant Protein-1 (MCP1) Biomarker Activity (AID 2283090); conditions: primary human HUVEC with PBMC; actives raise or lower the signal
Procedure, shortened: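 MCP-1 levels in the endothelial–PBMC SAg co-culture were quantified by ELISA at 24 h post-dosing; both increases and decreases versus DMSO scored. Cytotoxicity monitored by SRB total protein in parallel cultures.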

[6] = read-out: Monokine induced gamma interferon (MIG), CXCL9 (gene 4283); test: BSK_SAg_MIG: BioMAP Diversity Plus: SAg Assay for Monokine induced gamma interferon (MIG) Biomarker Activity (AID 2283092); conditions: primary human HUVEC with PBMC; actives raise or lower the signal
Procedure, shortened: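 Values reflect bidirectional fitting of ELISA-measured MIG against DMSO vehicle, taken 24 h after dosing of a co-culture of human umbilical vein endothelial cells and peripheral blood mononuclear cells.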

[7] = BSK_SAg_Proliferation: Cell Proliferation Assessment in the BioMAP Diversity Plus: SAg Assay (AID 2283095); conditions: primary human HUVEC with PBMC;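 further: relative cell number as total protein by SRB absorbance in sub-confluent culture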
Procedure, shortened: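 Readout is SRB-stained protein (560 nm) in a primary human HUVEC and PBMC co-culture; sub-confluent cultures are read at 96 h. Activity is fitted bidirectionally using DMSO as baseline.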

[8] = BSK_SAg_SRB: Viability Assessment in the BioMAP Diversity Plus: SAg Assay (AID 2283096); conditions: primary human HUVEC with PBMC;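 further: cells read one day after compound addition; hits may be either gain or loss of signal compared with DMSO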
Procedure, shortened: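 Endothelial/PBMC primary human co-culture; compound 24 h; fix 10% TCA, stain 0.1% SRB, A560; protein content as cytotoxicity proxy; bidirectional curve fit, DMSO = baseline.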

[9] = biological target: Retinoic acid receptor alpha (Homo sapiens) (UniProt P10276); test: ATG_RARa_TRANS: Attagene TRANS-FACTORIAL HepG2 Assay for human Retinoic Acid Receptor alpha (RARa) (AID 2283005; active means hit-call score of the fitted dose curve at least 0.9, where 1 is the maximum)
Retinoic acid receptor alpha (Homo sapiens), sequence (P10276 whole entry, looked up, the tested form may be a part): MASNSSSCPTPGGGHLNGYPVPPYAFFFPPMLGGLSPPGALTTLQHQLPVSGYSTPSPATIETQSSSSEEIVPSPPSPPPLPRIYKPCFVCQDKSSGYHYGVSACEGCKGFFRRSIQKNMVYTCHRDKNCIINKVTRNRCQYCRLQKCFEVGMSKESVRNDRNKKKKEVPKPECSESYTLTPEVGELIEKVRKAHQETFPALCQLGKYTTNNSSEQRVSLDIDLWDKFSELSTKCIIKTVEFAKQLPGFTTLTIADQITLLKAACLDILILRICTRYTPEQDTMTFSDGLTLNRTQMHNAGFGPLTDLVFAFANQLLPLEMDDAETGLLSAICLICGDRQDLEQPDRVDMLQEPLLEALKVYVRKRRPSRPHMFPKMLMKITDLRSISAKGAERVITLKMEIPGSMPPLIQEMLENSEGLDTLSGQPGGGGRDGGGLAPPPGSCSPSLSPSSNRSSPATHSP
Procedure, shortened: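 HepG2 cells transiently transfected with multiple reporter units expressing chimeric RARα-GAL4 fusion, with GAL4-UAS-driven reporters. After 24 h compound exposure, reporter mRNA induction quantified by RT-PCR and capillary electrophoresis with fluorescent labeling; gain-of-signal fitted relative to DMSO control.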

[10] = read-out: Secreted IgG (sIgG), gene 3500; test: BSK_BT_sIgG: BioMAP Diversity Plus: BT Assay for Secreted IgG (sIgG) Biomarker Activity (AID 2284226); conditions: primary human B cells with PBMC
Procedure, shortened: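 Secreted IgG from a human primary B cell–PBMC co-culture was measured by ELISA 24 hours after dosing, with DMSO defining baseline activity.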

[11] = BSK_BT_Bcell_Proliferation: Viability Assessment in the BioMAP Diversity Plus: BT Assay for B cell Proliferation (AID 2284227); conditions: primary human B cells with PBMC
Procedure, shortened: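 Using a human primary B cell–PBMC co-culture, the assay measures total protein by sulforhodamine B absorbance as a gauge of proliferation after 72 h. Analysis followed the positive fitting direction with DMSO as baseline.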

[12] = read-out: Interleukin 6 (IL6), IL6 (gene 3569); test: BSK_BT_xIL6: BioMAP Diversity Plus: BT Assay for Interleukin 6 (IL6) Biomarker Activity (AID 2284228); conditions: primary human B cells with PBMC
Procedure, shortened: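 IL-6 secretion measured (Luminex xMAP) in human primary B cell + PBMC co-culture at 24 h of chemical exposure; DMSO served as negative control and activity baseline, with curves fitted for increase.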

[13] = read-out: Interleukin 17A (IL17A), IL17A (gene 3605); test: BSK_BT_xIL17A: BioMAP Diversity Plus: BT Assay for Interleukin 17A (IL17A) Biomarker Activity (AID 2284229); conditions: primary human B cells with PBMC
Procedure, shortened: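 Human primary B cells plus PBMC, treated 24 h with chemicals; supernatant IL-17A quantified on Luminex xMAP beads. Gain of signal over DMSO control scored as activity.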

[14] = read-out: Collagen I, COL1A1 (gene 1277); test: BSK_MyoF_CollagenI: BioMAP Diversity Plus: MyoF Assay for Collagen I Biomarker Activity (AID 2284238); conditions: primary human lung fibroblasts
Procedure, shortened: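 Measured by ELISA: Collagen I from human lung fibroblasts 24 h after compound addition, analysed for signal gain with DMSO as baseline; overt toxicity read from SRB staining of parallel cultures at the same time.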

[15] = read-out: Collagen III, COL3A1 (gene 1281); test: BSK_MyoF_CollagenIII: BioMAP Diversity Plus: MyoF Assay for Collagen III Biomarker Activity (AID 2284239); conditions: primary human lung fibroblasts
Procedure, shortened: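 Multiplexed cell assay in lung fibroblasts, harvested at 24 h post-dose. Collagen III detected by ELISA, with positive-direction fitting relative to DMSO vehicle.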

[16] = read-out: Interleukin 17F (IL17F), IL17F (gene 112744); test: BSK_BT_xIL17F: BioMAP Diversity Plus: BT Assay for Interleukin 17F (IL17F) Biomarker Activity (AID 2284243); conditions: primary human B cells with PBMC
Procedure, shortened: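 Luminex readout of IL-17F secretion, 24 h; cells: human B cells with PBMC; positive-direction analysis, DMSO control.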

[17] = biological target: Estrogen receptor (Homo sapiens) (UniProt P03372); test: ATG_ERa_TRANS: Attagene TRANS-FACTORIAL HepG2 Assay for human Estrogen Receptor alpha (ERa) (AID 2282970; active means hit-call score of the fitted dose curve at least 0.9, where 1 is the maximum); conditions: HepG2 Attagene TRANS ERa GAL4 reporter, mRNA
Estrogen receptor (Homo sapiens), sequence (P03372 whole entry, looked up, the tested form may be a part): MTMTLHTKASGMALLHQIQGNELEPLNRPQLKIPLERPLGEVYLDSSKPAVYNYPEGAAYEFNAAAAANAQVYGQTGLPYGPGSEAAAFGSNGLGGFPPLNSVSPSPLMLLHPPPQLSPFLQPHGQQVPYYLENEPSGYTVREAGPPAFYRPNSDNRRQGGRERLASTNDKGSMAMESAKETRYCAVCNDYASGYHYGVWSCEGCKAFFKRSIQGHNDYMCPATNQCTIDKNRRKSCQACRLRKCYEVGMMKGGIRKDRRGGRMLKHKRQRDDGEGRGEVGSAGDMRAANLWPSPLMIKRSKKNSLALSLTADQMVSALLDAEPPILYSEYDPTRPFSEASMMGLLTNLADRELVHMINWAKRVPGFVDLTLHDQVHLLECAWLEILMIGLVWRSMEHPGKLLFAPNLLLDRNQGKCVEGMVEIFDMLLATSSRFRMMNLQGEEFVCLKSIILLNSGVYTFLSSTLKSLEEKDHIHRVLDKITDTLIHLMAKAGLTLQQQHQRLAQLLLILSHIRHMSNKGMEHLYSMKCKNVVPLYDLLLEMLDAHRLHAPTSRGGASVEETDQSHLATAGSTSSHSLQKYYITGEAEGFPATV
Procedure, shortened: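 Multiplexed cell-based reporter format in HepG2: chimeric ERa-Gal4 protein drives GAL4-UAS reporter transcription. Fluorescent reporter mRNA quantified by capillary electrophoresis 24 hours after dosing; endpoint fitted as signal gain against DMSO.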

Measured: AC50

CCC(C)=NO
inactive: [1] | [2] | [3] | [4] | CD40, CD40 (gene 958) | CD38, CD38 (gene 952) | CD69, CD69 (gene 969) | [5] | [6] | [7] | [8]

CCCCCCC(O)CCCCCCCCCCC(=O)OC (stereo unspecified)
inactive: [9] | [1] | [2] | [3] | [4] | CD40, CD40 (gene 958) | CD38, CD38 (gene 952) | CD69, CD69 (gene 969) | [5] | [6] | [7] | [8] | [10] | [11] | [12] | [13] | [14] | [15] | [16]

CCCc1c(OCCCCc2nn[nH]n2)ccc(C(C)=O)c1O
inactive: [17]

CCC(C)NC(N)=O (stereo unspecified)
inactive: [17]

COC(OC)C(C)c1ccccc1 (stereo unspecified)
inactive: [17]

Oc1ccc(Oc2ccccc2)cc1
active: [17] 1.44 µM

CCOc1ccc2c(c1)C(C)CC(C)(C)N2 (stereo unspecified)
inactive: [9]

Cc1ccnc(N)c1
inactive: [9]

CCCCCC1CCCC(=O)O1 (stereo unspecified)
inactive: [9]

COC(=O)/C=C\C(=O)OC
inactive: [1] | [2] | [3] | [4] | CD40, CD40 (gene 958) | CD38, CD38 (gene 952) | CD69, CD69 (gene 969) | [5] | [6] | [7] | [8] | [11] | [13] | [14] | [15]
active: [10] 20 µM | [12] 14.5 µM | [16] 20 µM

CC[N+](CC)(CC(=O)Nc1c(C)cccc1C)Cc1ccccc1
inactive: [2] | [3] | [4] | CD40, CD40 (gene 958) | CD38, CD38 (gene 952) | CD69, CD69 (gene 969) | [5] | [6] | [7] | [8] | [10] | [11] | [12] | [13] | [14] | [15] | [16]
active: [1] 39.8 µM

O=C(C(=O)c1ccccc1)c1ccccc1
inactive: [1] | [2] | [3] | [4] | CD40, CD40 (gene 958) | CD38, CD38 (gene 952) | CD69, CD69 (gene 969) | [5] | [6] | [7] | [8] | [10] | [11] | [12] | [13] | [14] | [15] | [16]

CN(C)CCC(c1ccc(Cl)cc1)c1ccccn1 (stereo unspecified)
inactive: [1] | [2] | [3] | [4] | CD40, CD40 (gene 958) | CD38, CD38 (gene 952) | CD69, CD69 (gene 969) | [5] | [6] | [7] | [8] | [10] | [11] | [12] | [13] | [14] | [15] | [16]

COc1ccc(C(=O)c2ccccc2O)c(O)c1
inactive: [3] | CD40, CD40 (gene 958) | CD38, CD38 (gene 952) | CD69, CD69 (gene 969) | [5] | [6] | [7] | [8]

CCCCC(CC)COC(=O)C=Cc1ccc(OC)cc1 (stereo unspecified)
inactive: [3] | CD40, CD40 (gene 958) | [6]
active: CD40, CD40 (gene 958) 20 µM | CD38, CD38 (gene 952) 28.5 µM and 20 µM | CD69, CD69 (gene 969) 26.3 µM and 18.6 µM | [5] 31.7 µM and 32.3 µM | [7] 34.9 µM and 37.8 µM | [8] 31 µM and 35.2 µM
